What was measured:
Experiment in all cases: log2 ratio of Biotin-Ahx-Ub-VS probe labelling (fragment/DMSO); higher = less target engagement (more negative = stronger competition), active = hit call of the paper (q ≤ 0.05, log2 ratio ≤ -1)
Settings in all cases: compound concentration: 200 uM; treatment time: 3 h
USP34 = USP34 (UniProt Q70CQ2)
Outline: (§1)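 HEK293T lysate (495 µg per sample, in Tris/CHAPS/IGEPAL buffer with protease inhibitors) was treated in triplicate with fragment at 200 µM or with DMSO for 3 h. It was then treated with Biotin-Ahx-Ub-VS (0.5 µM final) for 1 h. Labelled DUBs were NeutrAvidin-enriched, digested with LysC and trypsin, and run by diaPASEF LC-MS/MS. Spectronaut label-free quantities were global-median-normalised. Values are average log2 ratios fragment/DMSO by unpaired t-test, using proteins with ≥2 unique peptides.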

USP36 = biological target: T1, USP36 (UniProt Q9P275)
T1 sequence (whole entry): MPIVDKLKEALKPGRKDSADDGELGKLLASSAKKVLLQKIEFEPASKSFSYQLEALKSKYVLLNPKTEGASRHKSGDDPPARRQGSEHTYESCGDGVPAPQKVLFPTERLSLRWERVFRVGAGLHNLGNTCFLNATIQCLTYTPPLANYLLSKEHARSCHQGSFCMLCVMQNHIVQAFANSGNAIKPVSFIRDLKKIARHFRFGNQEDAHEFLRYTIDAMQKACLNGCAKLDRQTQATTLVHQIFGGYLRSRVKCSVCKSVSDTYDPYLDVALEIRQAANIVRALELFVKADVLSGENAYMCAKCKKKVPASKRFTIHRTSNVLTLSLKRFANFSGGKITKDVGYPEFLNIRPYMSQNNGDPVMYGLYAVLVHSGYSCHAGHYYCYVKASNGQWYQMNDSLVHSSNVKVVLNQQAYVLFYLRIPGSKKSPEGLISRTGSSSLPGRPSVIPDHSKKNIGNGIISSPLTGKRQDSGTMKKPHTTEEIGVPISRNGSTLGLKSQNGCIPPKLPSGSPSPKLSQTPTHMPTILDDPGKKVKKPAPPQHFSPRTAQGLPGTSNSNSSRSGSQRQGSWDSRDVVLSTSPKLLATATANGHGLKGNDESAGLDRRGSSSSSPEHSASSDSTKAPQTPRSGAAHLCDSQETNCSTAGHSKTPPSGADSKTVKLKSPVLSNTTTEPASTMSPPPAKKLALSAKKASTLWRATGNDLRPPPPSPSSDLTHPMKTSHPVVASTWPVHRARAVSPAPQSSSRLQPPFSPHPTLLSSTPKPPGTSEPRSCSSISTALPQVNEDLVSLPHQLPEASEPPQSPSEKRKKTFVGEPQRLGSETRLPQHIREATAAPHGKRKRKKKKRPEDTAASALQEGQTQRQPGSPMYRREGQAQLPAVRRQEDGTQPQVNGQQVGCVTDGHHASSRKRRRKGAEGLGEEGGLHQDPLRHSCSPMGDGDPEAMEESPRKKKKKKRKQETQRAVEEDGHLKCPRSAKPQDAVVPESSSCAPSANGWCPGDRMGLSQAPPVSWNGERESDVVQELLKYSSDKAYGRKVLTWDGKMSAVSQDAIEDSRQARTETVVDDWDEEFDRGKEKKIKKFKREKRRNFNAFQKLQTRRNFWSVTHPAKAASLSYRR
Outline: as §1

USP38 = biological target: T2, USP38 (UniProt Q8NB14)
T2 sequence (whole entry): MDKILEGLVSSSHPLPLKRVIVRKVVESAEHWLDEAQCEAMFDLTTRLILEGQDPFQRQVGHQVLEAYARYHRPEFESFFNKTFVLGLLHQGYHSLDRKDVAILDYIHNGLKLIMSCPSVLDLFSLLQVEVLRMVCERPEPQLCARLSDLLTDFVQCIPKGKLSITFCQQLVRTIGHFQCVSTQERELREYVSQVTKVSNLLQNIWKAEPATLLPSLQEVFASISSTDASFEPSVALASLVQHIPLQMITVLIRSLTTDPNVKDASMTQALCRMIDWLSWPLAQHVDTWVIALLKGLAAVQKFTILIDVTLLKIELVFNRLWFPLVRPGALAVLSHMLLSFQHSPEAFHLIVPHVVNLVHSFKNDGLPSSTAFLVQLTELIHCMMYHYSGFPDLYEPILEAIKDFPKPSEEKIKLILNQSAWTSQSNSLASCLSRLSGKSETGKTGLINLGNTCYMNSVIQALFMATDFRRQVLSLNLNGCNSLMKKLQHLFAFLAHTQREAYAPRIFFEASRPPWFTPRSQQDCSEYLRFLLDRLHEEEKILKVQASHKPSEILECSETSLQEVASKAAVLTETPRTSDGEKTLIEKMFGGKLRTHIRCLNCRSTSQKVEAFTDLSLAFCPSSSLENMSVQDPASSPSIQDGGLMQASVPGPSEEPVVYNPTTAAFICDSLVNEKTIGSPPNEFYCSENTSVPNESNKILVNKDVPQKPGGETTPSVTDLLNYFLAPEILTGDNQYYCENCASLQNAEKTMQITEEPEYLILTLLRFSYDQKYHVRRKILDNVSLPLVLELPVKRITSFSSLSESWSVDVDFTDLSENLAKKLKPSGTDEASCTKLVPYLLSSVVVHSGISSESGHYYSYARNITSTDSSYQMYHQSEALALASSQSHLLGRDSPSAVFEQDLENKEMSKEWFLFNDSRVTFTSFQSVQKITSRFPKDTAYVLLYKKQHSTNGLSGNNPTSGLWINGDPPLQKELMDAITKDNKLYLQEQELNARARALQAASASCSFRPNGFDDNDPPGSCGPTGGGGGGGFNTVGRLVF
Outline: as §1

USP39 = biological target: T3, USP39 (UniProt Q53GS9)
T3 sequence (whole entry): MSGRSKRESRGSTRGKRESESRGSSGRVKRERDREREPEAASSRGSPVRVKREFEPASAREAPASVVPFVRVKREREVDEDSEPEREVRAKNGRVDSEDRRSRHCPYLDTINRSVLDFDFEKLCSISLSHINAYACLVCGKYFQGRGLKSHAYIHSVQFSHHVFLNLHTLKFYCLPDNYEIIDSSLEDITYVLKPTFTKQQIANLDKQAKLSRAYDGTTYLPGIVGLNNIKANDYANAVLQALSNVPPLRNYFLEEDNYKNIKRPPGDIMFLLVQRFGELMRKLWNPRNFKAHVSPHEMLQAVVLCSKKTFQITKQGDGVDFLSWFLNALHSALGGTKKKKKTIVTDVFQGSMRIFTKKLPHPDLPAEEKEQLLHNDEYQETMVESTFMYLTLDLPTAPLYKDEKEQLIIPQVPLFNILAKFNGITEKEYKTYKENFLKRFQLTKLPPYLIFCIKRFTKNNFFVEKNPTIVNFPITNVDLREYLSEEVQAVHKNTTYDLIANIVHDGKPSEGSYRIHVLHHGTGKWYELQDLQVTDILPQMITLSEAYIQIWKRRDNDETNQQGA
Outline: as §1

USP4 = biological target: T4, USP4 (UniProt Q13107)
T4 sequence (whole entry): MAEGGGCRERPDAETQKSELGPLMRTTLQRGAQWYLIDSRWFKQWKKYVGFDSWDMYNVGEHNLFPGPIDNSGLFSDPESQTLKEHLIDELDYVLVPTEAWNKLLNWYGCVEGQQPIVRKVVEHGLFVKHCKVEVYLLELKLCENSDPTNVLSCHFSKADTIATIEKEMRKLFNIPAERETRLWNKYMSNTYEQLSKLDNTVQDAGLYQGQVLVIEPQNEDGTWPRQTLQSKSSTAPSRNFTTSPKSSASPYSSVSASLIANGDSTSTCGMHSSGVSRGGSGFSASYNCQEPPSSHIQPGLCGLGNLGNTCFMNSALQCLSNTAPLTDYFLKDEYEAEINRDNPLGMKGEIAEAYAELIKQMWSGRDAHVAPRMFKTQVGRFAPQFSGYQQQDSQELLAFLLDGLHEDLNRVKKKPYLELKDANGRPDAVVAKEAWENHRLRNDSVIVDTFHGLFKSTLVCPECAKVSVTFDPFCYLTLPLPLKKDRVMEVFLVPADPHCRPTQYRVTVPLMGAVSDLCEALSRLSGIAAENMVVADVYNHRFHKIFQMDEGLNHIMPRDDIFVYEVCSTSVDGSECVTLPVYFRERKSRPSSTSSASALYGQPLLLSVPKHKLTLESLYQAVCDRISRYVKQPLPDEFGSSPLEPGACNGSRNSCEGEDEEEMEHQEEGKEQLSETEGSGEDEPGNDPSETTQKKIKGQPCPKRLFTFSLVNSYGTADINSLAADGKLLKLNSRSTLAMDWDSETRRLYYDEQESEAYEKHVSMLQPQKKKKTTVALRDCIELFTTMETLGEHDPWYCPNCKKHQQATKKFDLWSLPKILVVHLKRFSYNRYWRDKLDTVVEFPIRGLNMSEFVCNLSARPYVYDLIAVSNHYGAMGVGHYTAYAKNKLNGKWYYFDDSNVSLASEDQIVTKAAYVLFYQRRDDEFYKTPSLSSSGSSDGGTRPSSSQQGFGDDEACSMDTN
Outline: as §1

Measured: log2 ratio of Biotin-Ahx-Ub-VS probe labelling

Chain of USP34 (Q70CQ2 whole entry, the tested form may be a part): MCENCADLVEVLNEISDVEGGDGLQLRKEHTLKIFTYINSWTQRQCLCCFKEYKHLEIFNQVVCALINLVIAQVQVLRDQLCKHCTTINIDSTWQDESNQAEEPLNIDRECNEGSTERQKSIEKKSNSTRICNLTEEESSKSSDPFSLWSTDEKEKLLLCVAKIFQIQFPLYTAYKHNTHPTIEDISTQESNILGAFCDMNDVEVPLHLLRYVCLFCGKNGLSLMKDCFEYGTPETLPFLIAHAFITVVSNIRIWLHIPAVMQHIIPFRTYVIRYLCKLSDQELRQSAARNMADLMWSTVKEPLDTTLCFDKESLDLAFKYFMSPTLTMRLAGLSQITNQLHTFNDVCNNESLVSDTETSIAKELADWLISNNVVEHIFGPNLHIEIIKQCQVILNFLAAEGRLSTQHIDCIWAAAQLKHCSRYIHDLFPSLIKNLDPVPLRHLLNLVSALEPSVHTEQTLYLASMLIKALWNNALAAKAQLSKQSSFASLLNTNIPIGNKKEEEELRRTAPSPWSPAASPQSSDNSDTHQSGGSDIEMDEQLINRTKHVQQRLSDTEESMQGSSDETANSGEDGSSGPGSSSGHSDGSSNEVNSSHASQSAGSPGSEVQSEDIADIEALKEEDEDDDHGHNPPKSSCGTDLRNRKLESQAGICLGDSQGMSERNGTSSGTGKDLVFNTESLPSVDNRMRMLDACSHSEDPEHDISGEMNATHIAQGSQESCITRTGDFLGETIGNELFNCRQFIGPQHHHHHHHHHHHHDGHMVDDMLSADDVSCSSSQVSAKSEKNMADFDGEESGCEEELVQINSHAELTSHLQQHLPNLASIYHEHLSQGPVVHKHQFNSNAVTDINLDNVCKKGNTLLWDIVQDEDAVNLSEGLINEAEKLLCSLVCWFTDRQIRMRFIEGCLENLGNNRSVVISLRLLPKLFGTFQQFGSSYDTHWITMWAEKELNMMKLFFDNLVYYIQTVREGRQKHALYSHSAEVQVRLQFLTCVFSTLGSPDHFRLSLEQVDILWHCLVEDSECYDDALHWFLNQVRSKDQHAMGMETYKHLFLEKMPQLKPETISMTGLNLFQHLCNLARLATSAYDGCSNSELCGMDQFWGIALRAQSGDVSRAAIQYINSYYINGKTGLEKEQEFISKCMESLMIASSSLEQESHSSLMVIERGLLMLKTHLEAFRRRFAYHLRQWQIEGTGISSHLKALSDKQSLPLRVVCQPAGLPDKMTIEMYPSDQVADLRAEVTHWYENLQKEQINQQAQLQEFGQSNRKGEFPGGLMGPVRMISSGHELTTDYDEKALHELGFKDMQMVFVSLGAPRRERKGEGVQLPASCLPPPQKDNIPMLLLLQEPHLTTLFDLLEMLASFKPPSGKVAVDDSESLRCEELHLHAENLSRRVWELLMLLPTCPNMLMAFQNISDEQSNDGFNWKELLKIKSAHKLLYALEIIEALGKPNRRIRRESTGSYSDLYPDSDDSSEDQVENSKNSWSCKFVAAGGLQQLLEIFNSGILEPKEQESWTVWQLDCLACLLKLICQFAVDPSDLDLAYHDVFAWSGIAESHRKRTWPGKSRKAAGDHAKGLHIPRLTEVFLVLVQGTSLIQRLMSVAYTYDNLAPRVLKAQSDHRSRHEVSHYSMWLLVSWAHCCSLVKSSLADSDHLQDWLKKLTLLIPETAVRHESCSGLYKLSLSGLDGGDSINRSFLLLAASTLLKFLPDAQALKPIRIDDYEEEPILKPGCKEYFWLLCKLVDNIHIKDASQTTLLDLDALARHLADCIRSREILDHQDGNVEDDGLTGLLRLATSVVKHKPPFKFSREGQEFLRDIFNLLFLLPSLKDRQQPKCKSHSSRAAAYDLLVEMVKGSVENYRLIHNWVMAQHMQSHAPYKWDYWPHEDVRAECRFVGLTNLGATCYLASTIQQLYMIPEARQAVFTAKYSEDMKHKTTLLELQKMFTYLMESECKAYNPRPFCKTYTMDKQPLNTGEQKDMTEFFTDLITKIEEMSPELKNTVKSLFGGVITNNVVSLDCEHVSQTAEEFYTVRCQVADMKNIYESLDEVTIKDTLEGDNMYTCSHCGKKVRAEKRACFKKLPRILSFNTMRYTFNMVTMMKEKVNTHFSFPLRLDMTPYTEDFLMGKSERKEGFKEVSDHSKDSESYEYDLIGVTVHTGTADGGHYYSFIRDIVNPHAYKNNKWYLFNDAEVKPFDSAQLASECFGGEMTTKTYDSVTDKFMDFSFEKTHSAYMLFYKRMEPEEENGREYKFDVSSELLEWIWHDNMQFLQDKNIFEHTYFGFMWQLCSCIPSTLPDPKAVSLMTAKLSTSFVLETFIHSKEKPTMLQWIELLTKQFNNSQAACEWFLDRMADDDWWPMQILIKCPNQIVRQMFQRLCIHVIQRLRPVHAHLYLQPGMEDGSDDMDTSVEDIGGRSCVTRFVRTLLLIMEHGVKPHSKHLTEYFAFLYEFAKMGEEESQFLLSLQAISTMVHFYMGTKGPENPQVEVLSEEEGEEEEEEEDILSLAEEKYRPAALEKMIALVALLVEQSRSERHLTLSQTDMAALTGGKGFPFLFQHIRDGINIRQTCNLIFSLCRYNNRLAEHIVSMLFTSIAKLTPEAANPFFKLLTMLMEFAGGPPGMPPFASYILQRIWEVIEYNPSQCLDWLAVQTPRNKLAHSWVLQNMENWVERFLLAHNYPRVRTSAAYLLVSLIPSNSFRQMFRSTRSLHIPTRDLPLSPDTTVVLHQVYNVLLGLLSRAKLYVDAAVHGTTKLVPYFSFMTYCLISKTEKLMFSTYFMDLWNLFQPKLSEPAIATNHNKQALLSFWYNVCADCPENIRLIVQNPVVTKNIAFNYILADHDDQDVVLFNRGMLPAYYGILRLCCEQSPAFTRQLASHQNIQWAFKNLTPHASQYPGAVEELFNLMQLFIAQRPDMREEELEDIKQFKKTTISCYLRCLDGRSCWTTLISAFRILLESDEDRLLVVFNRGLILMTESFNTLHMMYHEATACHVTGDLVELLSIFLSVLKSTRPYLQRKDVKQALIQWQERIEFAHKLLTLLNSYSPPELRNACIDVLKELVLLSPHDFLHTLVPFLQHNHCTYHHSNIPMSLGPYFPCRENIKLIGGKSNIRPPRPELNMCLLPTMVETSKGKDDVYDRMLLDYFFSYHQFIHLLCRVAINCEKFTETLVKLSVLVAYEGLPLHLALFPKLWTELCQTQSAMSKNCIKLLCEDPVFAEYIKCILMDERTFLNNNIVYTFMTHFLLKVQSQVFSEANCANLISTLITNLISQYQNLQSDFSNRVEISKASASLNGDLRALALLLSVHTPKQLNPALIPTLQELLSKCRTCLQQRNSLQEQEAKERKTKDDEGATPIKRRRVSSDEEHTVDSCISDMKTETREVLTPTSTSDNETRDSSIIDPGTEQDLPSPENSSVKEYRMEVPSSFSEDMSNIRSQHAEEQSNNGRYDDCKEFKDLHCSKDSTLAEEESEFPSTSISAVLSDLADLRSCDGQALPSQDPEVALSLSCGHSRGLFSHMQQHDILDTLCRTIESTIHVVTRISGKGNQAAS

Cc1ccc(-c2nnc(C)[nH]2)c(NC(=O)CCl)c1
inactive: USP34 0.0375 | USP36 -0.152 | USP38 0.151 | USP39 0.182 | USP4 0.0297

From the supplement of paper PMC11732987, “Enantioselective OTUD7B fragment discovery through chemoproteomics screening and high-throughput optimisation” (Communications Chemistry, 2025)
